Measurements reported in PubChem BioAssay AID504909 (Southern Research Specialized Biocontainment Screening …, 2011).
Results with a measured potency or affinity are listed apart. Calls of active or inactive are those of the source. No rule for the calls is given here.

Experiment: Vero cell cytotoxicity, dose response, cytotoxicity control for M. tuberculosis growth inhibitor project, Vero cells, purified and synthesized compounds, set 5 (AID 504909)
Conditions: series mostly up to 100 µM

Row | SMILES | outcome
1 | Cc1cc(=O)[nH]c(SCC(=O)NC2CCCCC2)n1 | inactive
2 | Cc1ccc(NC(=O)COC(=O)CCc2c[nH]c3ccccc23)cc1[N+](=O)[O-] | inactive
3 | CC(C)NC(=O)CSc1nc2ccccc2c(=O)[nH]1 | inactive
4 | COC(=O)c1ccc(CNc2c(N3CCCC3)c(=O)c2=O)cc1 | inactive
5 | Nc1cc(=O)[nH]c(SCC(=O)NC2CCCCC2)n1 | inactive
6 | Cc1c[nH]c(=S)[nH]c1=O | inactive
7 | CC[N+](C)(CC)CCCCOc1ccc2c(c1)C(=O)c1cc(OCCCC[N+](C)(CC)CC)ccc1-2 | inactive
8 | Cc1nc(SCC(=O)N(C)c2ccccc2)[nH]c(=O)c1C | inactive
9 | CC1CCN(C(=O)C2CCN(c3nnc(-n4cccc4)s3)CC2)CC1 | inactive
10 | CCC(Sc1nc2c(c(=O)[nH]1)CCC2)C(=O)Nc1cccc(OC)c1 (centres undefined) | inactive
11 | CN[C@@H]1[C@H](O[C@H]2[C@H](O[C@H]3[C@H](O)[C@@H](O)[C@H](N=C(N)N)[C@@H](O)[C@@H]3N=C(N)N)O[C@@H](C)[C@]2(O)C=O)O[C@@H](CO)[C@H](O)[C@H]1O | inactive
12 | Cn1c(SCC(=O)NC2CCCCC2)nc2ccccc2c1=O | inactive
13 | NC(=O)c1cnccn1 | inactive
14 | Cc1cc(=O)[nH]c(=S)[nH]1 | inactive
15 | CCC(Sc1nc2ccccc2c(=O)[nH]1)C(=O)NC1CCCCC1 (centres undefined) | inactive
16 | CNC(=O)CSc1nc2ccccc2c(=O)[nH]1 | inactive
17 | CCCc1cc(C(N)=S)ccn1 | inactive
18 | O=C(CSc1nc2ccccc2c(=O)[nH]1)NC1CCCC1 | inactive
19 | CC(C)CCNC(=O)CSc1nc2ccccc2c(=O)[nH]1 | inactive
